Screening results: PubChem BioAssay, National Center for Advancing Translational Sciences (NCATS)
TSHR ag: agonists of human thyroid stimulating hormone receptor | HEK293-CNG-TSHR cells (CNG channel as cAMP sensor), membrane potential dye, cAMP | Potency, µM (top dose mostly 57.1 µM), inactives show at the top dose activation, most hits filed as activators | P16473 | hit rate 0.48% among 73,000; active means well fitted activation curve with a large enough effect in the main read-out, with a control signal flat, not every such curve was filed as active; inconclusive means small, poorly fitted or top-dose-only effect, or a change in a side signal; inactive means no such curve, though single readings can be large or run the other way; % of control where 0% means no effect;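 further: the control signal comes from parental cells without the receptor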
Target sequence (P16473 whole entry, looked up): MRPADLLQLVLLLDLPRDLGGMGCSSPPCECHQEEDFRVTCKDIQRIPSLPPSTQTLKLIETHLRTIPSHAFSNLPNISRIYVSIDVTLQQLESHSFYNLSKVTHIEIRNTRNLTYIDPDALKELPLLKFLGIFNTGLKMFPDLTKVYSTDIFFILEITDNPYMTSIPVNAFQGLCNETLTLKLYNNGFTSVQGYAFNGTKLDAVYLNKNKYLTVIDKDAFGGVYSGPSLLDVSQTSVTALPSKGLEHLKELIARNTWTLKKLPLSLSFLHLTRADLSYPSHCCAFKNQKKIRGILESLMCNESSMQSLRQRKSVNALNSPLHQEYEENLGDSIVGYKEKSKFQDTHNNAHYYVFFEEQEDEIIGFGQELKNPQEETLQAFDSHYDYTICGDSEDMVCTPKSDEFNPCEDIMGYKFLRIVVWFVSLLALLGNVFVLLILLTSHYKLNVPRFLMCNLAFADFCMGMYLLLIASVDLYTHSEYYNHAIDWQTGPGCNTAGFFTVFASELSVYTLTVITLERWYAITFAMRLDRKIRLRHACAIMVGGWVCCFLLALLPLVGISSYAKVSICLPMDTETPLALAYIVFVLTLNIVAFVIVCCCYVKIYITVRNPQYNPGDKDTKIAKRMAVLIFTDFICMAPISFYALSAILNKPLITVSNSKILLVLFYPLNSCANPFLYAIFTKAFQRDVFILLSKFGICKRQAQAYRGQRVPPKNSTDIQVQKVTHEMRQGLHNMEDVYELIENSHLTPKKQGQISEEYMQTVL
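cAMP rise detected as CNG-channel membrane depolarization by fluorescent dye (emission 590 nm), 30 min after compound, following 60 min dye loading containing 100 uM RO 20-1724 at room temperature. Cells: TSHR/CNG HEK 293, with parental CNG HEK 293 as control.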
HEK293 cAMP cs: counter-screen for TSHR agonists: cAMP increase in parental HEK293 | parental HEK293 CNG cAMP sensor, membrane potential fluorescence | hit rate 2.5% among 73,000 | AID 938 | Potency, µM (titrated, usually from 57.1 µM), without a hit: at the highest dose activation, actives largely listed as activators; further: % of control where 0% means no effect; nearly all actives have a fitted effect of over 55% in size
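Counterscreen for endogenous-receptor signalling: CNG-channel HEK 293 cells report cAMP rise by membrane depolarization. After 60 min dye equilibration with 100 uM RO 20-1724, compounds incubated 30 min before bottom-read fluorescence at 590 nm.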
IkB signaling: IkB pathway inhibition in ABC-DLBCL cells; hit rate 0.04% among 110,000; Potency, µM (series often up to 57.1 µM), for inactives: at the highest dose IkBa stabilization activation; ABC-DLBCL IkBa-CBG/CBR dual luciferase ratio, 4 h; response scale: scaled: untreated 0%, proteasome inhibitor 100%; active means well fitted curve in the direction sought with a large enough effect in the signal ratio, not every such curve was filed as active; inconclusive means small, poorly fitted or top-dose-only effect, or a change in a side signal; the % refers to the signal ratio;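 further: the direction sought is a rising ratio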
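Luminescence ratio of IκBα-fused green versus native red beetle luciferase in OCI-Ly3 cells, 4 h post-doxycycline with compound; red signal alone, scaled from basal (0%) to zero light (-100%), flagged nonspecific or cytotoxic effects.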
Peg3 imprint: inducers of genomic imprint erasure in mouse ES cells | mouse ES Peg3-LacZ reporter, beta-gal luminescence, 40 h | Potency, µM (top dose mostly 60.7 µM), without a hit: at the top dose activity change, positive = activation, hits mostly activators | hit rate 0.02% among 110,000
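Each well holds 300 Peg3LacZ-Neo (maternal) female ES cells incubated 40 h at 37C, 5% CO2. LacZ is measured by BetaGlo luminescence, with AC50 and maximum efficacy derived from dose-response curves.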
p53ts 39C tox: kills p53ts cells at the nonpermissive temperature | H1299-p53A138V viability at 39C, ATP luminescence, 24 h | Potency, µM (highest dose often 46.1 µM), for the others: at the top dose activity change, negative = cell killing, most hits filed as cytotoxic | hit rate 1.5% among 130,000 | AID 902; further: on the % scale 0 is the no-effect control and ±100 the full control effect; nearly all actives have a fitted effect of over 55% in size
p53ts 32C tox: cytotoxicity in p53ts cells at permissive temperature | H1299-p53A138V at 32C, ATP luminescence viability, 24 h | Potency, µM (top dose mostly 46.1 µM), without a hit: at the highest dose activity change, negative = cytotoxicity, most hits filed as cytotoxic | hit rate 0.93% among 130,000 | AID 924;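 further: 0% = DMSO and -100% = full killing by reference compound; nearly all actives have a fitted effect of over 55% in size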
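H1299-p53 A138V cells (temperature-sensitive p53) exposed 24 h to up to 46 uM compound at 32C, where p53 is wild-type in conformation. Viability read as ATP luminescence and normalised to DMSO and 100 uM tamoxifen. AC50 fitted with the Hill equation.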
The depositor's hits bear a star; ? = inconclusive; · = no result shown; [ ] = dose if it differs, or a comment. This is a sample that favours compounds with a hit; in the whole collection about 3.1% have one here. Unless noted, the call rests on the fitted dose curve; in most records, active means well fitted curve in the direction sought with a large enough effect; inconclusive means small, poorly fitted or top-dose-only effect, or another doubt; inactive means no such curve, though single readings can be large; an effect the other way counts as inactive or inconclusive. Potency means the concentration at half of the fitted maximal effect.

SMILES	TSHR ag	HEK293 cAMP cs	IkB signaling	Peg3 imprint	p53ts 39C tox	p53ts 32C tox
CCCCN(CCCC)CC(O)Cn1cc(/C=C/C(=O)c2ccccc2)c2ccccc21 (stereo not drawn)	·	·	?	-14.3%[10.9 µM]	?	?
Clc1ccccc1-c1nc(-n2ccnc2)c2ccccc2n1	19.0%	4.6%	0.2%[11.4 µM]	-20.4%	74.4%	13.7%
CCOc1ccc2c(c1)c(=O)c(S(=O)(=O)c1ccccc1)cn2CC(=O)Nc1ccccc1OC	·	·	1.3%	-5.2%[10.9 µM]	-20.6%	2.8%
Cn1ncc2c(Nc3cc(C(F)(F)F)ccc3Cl)ncnc21	·	·	-2.7%	-14.3%[10.9 µM]	-8.3%	5.9%
Cc1cc(=O)n(CC(=O)NCc2ccc(OC(C)C)cc2)c2c1c(C)nn2-c1cccc(F)c1	·	·	?	-10.8%[10.9 µM]	-20.8%	-0.2%
CCOC(=O)c1ccc(Oc2nc(NC)nc(SC)n2)cc1	2.8%	2.2%	-0.1%	0.3%	-5.2%	4.0%
COc1ccccc1N1CCN(c2ccc(=O)n(CC(=O)NCc3ccc(F)cc3)n2)CC1	·	·	-1.1%	?	-22.1%	2.7%
CCOC(=O)c1noc2ncnc(Nc3ccc(C)c(F)c3)c12	·	·	-4.1%	-9.3%[10.9 µM]	17.7%	8.3%
O=S(=O)(c1ccccc1)N1CCC2(CCCN(c3ccncc3)C2)CC1	?	20µM*	6.1%[11.4 µM]	·	-17.9%	-13.0%
Cc1cccc(-c2nc(Cn3c(SCc4cccc(C(F)(F)F)c4)nc4ccncc43)c(C)o2)c1	·	·	-2.3%	6.2%[10.9 µM]	10µM*	-6.8%
CCn1c(=O)n(CC(=O)NC2CCCC(C)C2C)c(=O)c2ccccc21 (stereo not drawn)	?	25.1µM*	?	-6.0%	10.1%	-20.3%
O=C(OCC1OC(OC(=O)c2cc(O)c(O)c(OC(=O)c3cc(O)c(O)c(O)c3)c2)[C@@H](OC(=O)c2cc(O)c(O)c(OC(=O)c3cc(O)c(O)c(O)c3)c2)C(OC(=O)c2cc(O)c(O)c(OC(=O)c3cc(O)c(O)c(O)c3)c2)C1OC(=O)c1cc(O)c(O)c(OC(=O)c2cc(O)c(O)c(O)c2)c1)c1cc(O)c(O)c(OC(=O)c2cc(O)c(O)c(O)c2)c1 (stereo partly drawn)	·	·	·	-82.9%	6.31µM*	10µM*
CCOC(=O)N1CCN(Cc2cc(=O)oc3ccc4ccccc4c23)CC1	?	25.1µM*	0.4%	-11.4%	4.7%	6.5%
CCOC(=O)C1=C(N)OC2=C(C(=O)CC(C)(C)C2)C1c1ccoc1 (stereo not drawn)	?	12.6µM*	2.2%	·	8.0%	7.4%
CCOc1ccc(CCNC(=O)Cn2c(-c3cccs3)cc3cc(F)ccc32)cc1OCC	·	·	?	-9.9%[10.9 µM]	7.94µM*	-17.0%
CCN(C(=O)c1cc2c(Cl)nc3ccc(C)cc3c2s1)c1cc(OC)ccc1OC	·	·	?	-16.6%[10.9 µM]	-7.6%	7.7%
CCOc1ccc(C(=O)Oc2c(Sc3ccccc3)c(C)nn2C(C)(C)C)cc1OCC	·	·	-2.9%	-3.3%[10.9 µM]	14.5%	-1.1%
Fc1ccc([C@H]2CCNC[C@H]2COc2ccc3c(c2)OCO3)cc1	21.4%	8.4%	?	-33.4%	10µM*	31.6µM*
CCCCn1cc(S(=O)(=O)c2ccc(CC)cc2)c(=O)c2cc(F)c(N3CCOCC3)cc21	·	·	·	·	·	1.6%
COc1cccc(CNC(=O)Cn2cc3c(n2)-c2c(oc(C(=O)N4CCOCC4)c2C)CC3)c1	·	·	-0.3%	-13.7%[10.9 µM]	1.8%	2.6%
Cc1cc(C2=NNC(=NC3CC3)SC2)c(C)n1-c1ccccc1	·	·	·	·	10µM*	·
COc1cccc(-n2cc(C(=O)Oc3cccc(C(F)(F)F)c3)c3ccccc3c2=O)c1	·	·	-2.5%	11.7%[10.9 µM]	-22.8%	11.7%
O=C(Nc1ccc(N2CCCC2)cc1)c1ccccc1F	·	·	·	·	-16.3%	?
CCOC(=O)c1ccc(Oc2nc(SC)nc(N(C)C)n2)cc1	?	3.16µM*	?	-17.6%	15.3%	16.2%
CCOc1ccc(NC(=O)CCS(=O)(=O)c2ccc3c(c2)n(C)c(=O)c(=O)n3C)cc1	·	·	0.9%	11.5%[10.9 µM]	-0.3%	3.2%
COc1ccc(C)cc1NC(=O)CN(Cc1nnc(-c2ccc(Cl)cc2)o1)C1CCCC1	?	15.8µM*	?	9.5%	15.9%	25.2%
c1ccc(-n2ncc3c(NC4CCCC4)ncnc32)cc1	·	·	4.4%	-16.6%[10.9 µM]	10µM*	12.6µM*
